Results filed as inconclusive are left out. A call without a number means that no potency is given here. Activity calls are given as the source filed them. Calls come from the whole dose curve; as a rule, active = well fitted cell-killing curve with a large enough effect; inconclusive = small, poorly fitted or top-dose-only effect; inactive = flat fitted curve, though single readings scatter.
Assay: Cell Viability - LYMP2-023 (AID 975); note: nearly all actives have a fitted effect of over 55% in size
Settings: LYMP2-023 lymphoblastoid cell viability; series mostly up to 92.2 µM
Description: NIH Chemical Genomics Center [NCGC]
NIH Molecular Libraries Screening Centers Network [MLSCN]
National Institutes of Environmental Health Sciences [NIEHS]
National Toxicology Program [NTP]
We have developed a 1536-well cell-based assay for quantitative high throughput screening (qHTS) against a number of cell lines to determine in vitro cytotoxicity of small molecules. This particular assay uses a human lymphoblastoid cell line (LYMP2-023) purchased from Coriell Institute for Medical Research.
NCGC Assay Protocol Summary:
The CellTiter-Glo luminescent cell viability assay (Promega) is a homogeneous method to measure the number of viable cells in culture. The end point readout of this assay is based on quantitation of intracellular ATP, an indicator of metabolic activity, using the luciferase reaction. Luciferase catalyzes the oxidation of beetle Luciferin to oxyluciferin and light in the presence of ATP. The luminescent signal is proportional to amount of ATP present.
Using the CellTiter-Glo luminescent cell viability assay, the amount of cellular ATP was measured in the lymphoblastoid cell line with complete culture medium following compound treatment for 24 hours. The assay was performed in opaque white Kalypsys 1536-well plates. In the screen, tetraoctylammonium bromide was used as positive control. Library compounds were measured for their ability to cause acute toxicity in the cell line, as reflected by a decrease in intracellular ATP levels, in a concentration-dependent manner. […] AC50 values were determined from concentration-response data modeled with the standard Hill equation.
qHTS protocol for CellTiter Glo lymphoblastoid cellular assay
[Step] [Parameter] [Value] [Description]
1. Reagent; 5 uL; 2500 lymphoblastoid cells/well
2. Time; 5 hr; 37 C incubation
4. Controls; 23 nL; Tetraoctylammonium bromide 6.4pM to 92 uM
5. Time; 24 hr; 37 C incubation
6. Reagent; 5 uL; CellTiter Glo reagent
7. Time; 30 min; Room Temperature
8. Detection; Luminescence; Viewlux plate reader
Keywords: cell viability, cytotoxicity, lymphoblastoid cell line, luminescence, NTPHTS, NTPHTS_NCGC, NIEHS, DSSTox, MLSMR, MLSCN, NIH Roadmap, qHTS, NCGC

Compound	Potency
CN(C)c1ccc(N=Nc2ccccc2)cc1	inactive
CCCCOC(=O)c1ccccc1N	inactive
Nc1ccccc1-c1ccccc1	inactive
Cc1ccc(OP(=O)(Oc2ccc(C)cc2)Oc2ccc(C)cc2)cc1	inactive
CC1CC(=O)O1 (stereo not given)	inactive
CC(Cl)CCl (stereo not given)	inactive
CC(C)(C)C(O)(CCc1ccc(Cl)cc1)Cn1cncn1 (stereo not given)	inactive
OCCOCCO	inactive
Oc1cccc(Cl)c1Cl	inactive
S=c1[nH]c2ccccc2[nH]1	inactive
Cc1cc(-c2cc(C)c(N)c(C)c2)cc(C)c1N	inactive
CN(C)C(=O)Cl	inactive
C=CCO	inactive
CC(C)(OOC(C)(C)c1ccccc1)c1ccccc1	inactive
Nc1cc(Cl)cc(Cl)c1	inactive
C/C=C/C=O	inactive
CCOC(=O)CBr	inactive
NC1CCC(CC2CCC(N)CC2)CC1 (stereo not given)	inactive
N#CC(O)c1ccccc1 (stereo not given)	inactive
Cc1ccc(N=C=O)cc1N=C=O	inactive

Compound	Potency
Nc1ccc(Oc2ccc(N)cc2)cc1	inactive
c1ccc(OCC2CO2)cc1 (stereo not given)	inactive
CCSC(=O)N1CCCCCC1	inactive
O=C(O)CBr	inactive
Cc1cc(Cl)ccc1O	inactive
Cc1ccc(N)c(N)c1	inactive
Oc1cccc(Cl)c1	inactive
C=CCc1cc(OC)c2c(c1)OCO2	inactive
O=[N+]([O-])c1cccc(CCl)c1	inactive
CN=C=O	inactive
O=[N+]([O-])CCO	inactive
ClCCOCOCCCl	inactive
C=C(C)CCl	inactive
Cc1cc(-c2ccc(N)c(C)c2)ccc1N	inactive
Nc1cccc(Cl)c1	inactive
O=[N+]([O-])c1ccc(O)c([N+](=O)[O-])c1	inactive
COc1cc(-c2ccc(N)c(OC)c2)ccc1N	inactive
N#C/C(N)=C(/N)C#N	inactive
ClCc1ccccc1	inactive
O=S(=O)(O)F	inactive

Source: PubChem BioAssay (NCATS)
